Laboratory results from PubChem BioAssay.
A number with no mark means an inactive call. No rule for the calls is given here.

Molecular target: Pantothenate synthetase (Mycobacterium tuberculosis (strain ATCC 25618 / H37Rv)) (UniProt P9WIL5)
Assay: Coupled enzyme confirmation of inhibitors against recombinant Mtb PanC (AID 375);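 also: 0% = full reaction with vehicle and 100% = no enzyme background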
Settings: coupled enzyme assay; at 10 µM, active compounds read high

Chain of Pantothenate synthetase (Mycobacterium tuberculosis (strain ATCC 25618 / H37Rv)) (P9WIL5 whole entry, looked up): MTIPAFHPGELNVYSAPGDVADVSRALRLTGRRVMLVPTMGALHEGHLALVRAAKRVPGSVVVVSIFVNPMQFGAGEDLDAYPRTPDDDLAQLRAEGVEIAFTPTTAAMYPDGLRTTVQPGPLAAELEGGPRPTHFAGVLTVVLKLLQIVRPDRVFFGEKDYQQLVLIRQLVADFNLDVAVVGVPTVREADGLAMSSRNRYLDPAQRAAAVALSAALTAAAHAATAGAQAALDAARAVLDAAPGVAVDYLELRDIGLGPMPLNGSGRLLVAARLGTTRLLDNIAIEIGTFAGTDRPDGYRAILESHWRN

Compound | inhibition [%]
Cc1cc(C)nc(SCC(=O)Nc2ncc3c(n2)CCCC3=O)n1 | 0
CSC1=C(C#N)C(c2ccc(C)cc2)C2=C(CCCC2=O)N1 (stereo not given) | 0
COc1cc2nc(N3CCN(C(=O)C4COc5ccccc5O4)CC3)nc(N)c2cc1OC (stereo not given) | 3
O=C(C1CCCN(S(=O)(=O)c2ccc(Br)s2)C1)N1CCCCCC1 (stereo not given) | 0
Cc1cccc(NC(=O)c2cc(NC(=O)c3ccco3)ccc2Cl)n1 | 0
O=C(CCn1[nH]c(=O)c2ccccc2c1=O)NCCO | 0
CS(=O)(=O)N(CC(=O)Nc1ccc2c(c1)OCO2)Cc1ccc(Cl)cc1 | 0
CN1CCCN=C1COC(=O)C(O)(c1ccccc1)C1CCCCC1 (stereo not given) | 0
Cc1ccc(C2C(C(=O)c3sc(C)nc3C)=C(O)C(=O)N2CCN(C)C)o1 (stereo not given) | 0
O=C(O)CC1CCCC(c2ccccc2)C1=O (stereo not given) | 5
c1ccc(-c2ccccc2OCCn2cncn2)cc1 | 5
O=C(Cn1cnc2c(cnn2-c2ccc(F)cc2)c1=O)N1CCCc2ccccc21 | 0
CCOC(=O)CC(=O)c1cc(OC)c(OC)c(OC)c1 | 0
CCOc1ccccc1NC(=O)NC1CCN(CC(=O)Nc2ccc3c(c2)OCCO3)CC1 | 0
Cc1ccc(-c2cc(C(F)(F)F)n3ncc(C(=O)O)c3n2)cc1 | 5
COC(=O)c1ccccc1NC(=O)CN1CCC(n2nnc3cc(F)ccc32)CC1 | 0
CCn1c(=O)cc(OCC(=O)Nc2nc(C)cs2)c2ccccc21 | 0
CCCc1nnc2n1N=C(c1ccc(OC)c(OC)c1)CS2 | 0
Cc1cc(NC(=O)Cc2cn3ccsc3n2)n(-c2ccccc2)n1 | 1
CCc1nc(N)nc(N)c1-c1ccc(Cl)cc1 | 0

Compound | inhibition [%]
Cc1ccc(-c2noc(CCC(=O)N3CCN(c4cccc(C(F)(F)F)c4)CC3)n2)cc1 | 0
Cc1cccc(N2CCN(C(=O)C3CCCN(S(=O)(=O)c4cnc[nH]4)C3)CC2C)c1 (stereo not given) | 0
CCOC(=O)CSc1nnc(-c2ccc(Cl)cc2Cl)o1 | 2
CCCn1c(SCC(=O)Nc2cc(C)on2)nc2c1c(=O)n(C)c(=O)n2C | 0
Cc1ccc(C(=O)C2COC(=O)C2)cc1 (stereo not given) | 0
Cc1cnc(C(=O)Nc2ccc(N3CCN(C(=O)OC(C)(C)C)CC3)cc2)cn1 | 0
CCc1cc2c(=O)c(-c3nc4ccccc4[nH]3)coc2cc1OC(=O)N1CCOCC1 | 7
Cc1nc2cc(Cl)ccc2n1CCO | 2
CC1=C(C(=O)OCc2ccccc2)C(c2ccco2)n2ncnc2N1 (stereo not given) | 0
O=C(O)c1ccccc1S(=O)(=O)NCC(O)COc1ccc(Br)cc1 (stereo not given) | 2
CCc1nc2c(cnn2-c2ccc(Cl)cc2)c(=O)n1-c1ccc2c(c1)OCCO2 | 2
COc1ccc(C)cc1NS(=O)(=O)c1ccc(NS(=O)(=O)c2ccc(NC(C)=O)cc2)cc1 | 1
O=C(OCc1nnc(-c2ccccc2)o1)C1=COCCO1 | 0
O=C(Nc1cccnc1)c1noc2c1CCCCC2 | 0
CNC(=O)c1ccc(N(Cc2ccccc2C)S(C)(=O)=O)cc1 | 7
COc1ccc2c(c1)C(C)=CC(C)(C)N2C(=O)C(C)N1C(=O)c2ccccc2C1=O (stereo not given) | 4
Cc1csc(NC(=O)CCS(=O)(=O)c2ccc(Br)cc2)n1 | 2
CCC(=O)Nc1ccc(NC(=O)c2ccccn2)cn1 | 0
COc1ccc(N2CCN(C(c3ccccc3)c3sc4nc(C)nn4c3O)CC2)cc1 (stereo not given) | 0
CCCc1c(O)nc(SCC(=O)NCCc2ccc(OC)c(OC)c2)[nH]c1=O | 0
